From PubChem BioAssay come the findings set out here.

SMILES strings stand for the structures. Calls of active or inactive are those of the source. Unless noted, how the calls were made is not given here.

A short description of assay [1]: compounds binding Alexa647 anti-His antibody – biochemical, small-molecule microarray, 635 nm fluorescence, artefact control for SMM control protein annotation, primary screen (AID 1128).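 Further: score merges feature fluorescence with signal-to-noise for each printed compound spot.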 The conditions noted are these: higher = more signal.
For assay [2], the system named is Human papillomavirus type 1a E7 protein (residues 1-88). Put plainly: HPV1a E7 small-molecule binders, primary screen, biochemical, small-molecule microarray, residues 1-88, 635 nm (AID 1129). Particulars: small-molecule microarray binding, fluorescence 635 nm; higher = more signal.
In assay [3] the target is Focal adhesion kinase 1 (Homo sapiens) (UniProt Q05397). Put plainly: PTK2 protein binding on printed compound slides – biochemical, small-molecule microarray, 635/667 nm fluorescence, BSA, DTT, primary screen (AID 1130).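 Further: composite of spot emission at 667 nm and signal to noise over triplicate slides.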 The conditions noted are these: 635 nm fluorescence, higher = more signal.
Chain of Focal adhesion kinase 1 (Homo sapiens) (Q05397 whole entry, looked up): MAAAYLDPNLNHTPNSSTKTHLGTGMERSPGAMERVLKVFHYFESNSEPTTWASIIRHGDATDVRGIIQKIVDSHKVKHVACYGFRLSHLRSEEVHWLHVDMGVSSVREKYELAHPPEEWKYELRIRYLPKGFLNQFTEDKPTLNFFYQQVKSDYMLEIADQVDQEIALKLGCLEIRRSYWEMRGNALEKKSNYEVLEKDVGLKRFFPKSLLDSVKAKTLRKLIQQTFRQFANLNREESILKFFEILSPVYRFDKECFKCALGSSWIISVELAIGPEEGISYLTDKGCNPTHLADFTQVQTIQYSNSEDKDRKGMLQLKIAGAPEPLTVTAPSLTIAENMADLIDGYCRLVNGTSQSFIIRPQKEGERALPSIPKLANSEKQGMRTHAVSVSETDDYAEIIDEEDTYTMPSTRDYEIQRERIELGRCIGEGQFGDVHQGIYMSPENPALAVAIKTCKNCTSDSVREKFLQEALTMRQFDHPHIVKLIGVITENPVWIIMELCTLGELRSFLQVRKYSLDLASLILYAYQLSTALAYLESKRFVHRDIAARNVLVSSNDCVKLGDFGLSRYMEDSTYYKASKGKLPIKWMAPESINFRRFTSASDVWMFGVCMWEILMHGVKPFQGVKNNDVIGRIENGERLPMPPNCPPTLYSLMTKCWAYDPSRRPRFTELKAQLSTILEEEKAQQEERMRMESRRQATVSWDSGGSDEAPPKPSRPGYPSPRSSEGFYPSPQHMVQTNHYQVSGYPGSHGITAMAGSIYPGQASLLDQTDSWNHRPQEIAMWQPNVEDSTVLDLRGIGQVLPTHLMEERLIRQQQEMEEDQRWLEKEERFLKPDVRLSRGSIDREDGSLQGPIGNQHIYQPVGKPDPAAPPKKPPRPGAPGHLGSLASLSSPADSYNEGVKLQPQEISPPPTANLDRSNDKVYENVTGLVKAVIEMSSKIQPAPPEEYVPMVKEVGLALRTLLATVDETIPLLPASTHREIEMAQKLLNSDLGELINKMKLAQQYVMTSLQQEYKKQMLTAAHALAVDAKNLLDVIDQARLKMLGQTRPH
For assay [4], the system named is Fibrinogen (Alexa647-labelled). Nature of the assay: Alexa647-fibrinogen binding to printed small molecules – biochemical, small-molecule microarray, 635/667 nm fluorescence, artefact control for SMM control-protein annotation, profiling panel (AID 1131).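 Further: z-score merges 667 nm fluorescence with per-spot signal-to-noise over triplicate slides.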 Particulars: fibrinogen-A647 binding fluorescence, higher = more signal.
The target of assay [5] is Follistatin (Homo sapiens) (UniProt P19883). Nature of the assay: FST protein binding to printed compounds – biochemical, small-molecule microarray, 635/667 nm fluorescence, primary screen (AID 1132). Particulars: 635 nm fluorescence, higher = more signal.
Chain of Follistatin (Homo sapiens) (P19883 whole entry, looked up): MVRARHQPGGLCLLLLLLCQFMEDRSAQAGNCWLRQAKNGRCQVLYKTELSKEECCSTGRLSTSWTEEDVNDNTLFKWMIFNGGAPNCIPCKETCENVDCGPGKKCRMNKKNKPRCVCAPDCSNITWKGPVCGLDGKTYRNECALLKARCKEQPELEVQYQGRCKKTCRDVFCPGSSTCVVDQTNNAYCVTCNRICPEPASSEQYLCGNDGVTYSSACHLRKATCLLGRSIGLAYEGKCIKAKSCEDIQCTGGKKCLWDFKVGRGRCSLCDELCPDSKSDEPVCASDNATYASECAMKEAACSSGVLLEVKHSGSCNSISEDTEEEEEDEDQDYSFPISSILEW
Assay [6] addresses Fibroblast growth factor 2 (Homo sapiens) (UniProt P09038). Nature of the assay: basic fibroblast growth factor binding to printed compounds – biochemical, small-molecule microarray, 635/667 nm fluorescence, primary screen (AID 1133). The conditions noted are these: FGF2, fluorescence 635/667, higher = more signal.
A short description of assay [7]: JC-1 mitochondrial potential readout, lung cancer cells – cell-based, A549, JC-1 fluorescence, basal, 24 h, 100 nL, profiling panel (AID 1138).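 Further: A549 lung adenocarcinoma cells under basal conditions with no added stimulus; test concentration not given here.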 Particulars: higher = more signal.
In the next assay the test system is Lefty1. Nature of the assay: Lefty1 protein binding to printed compounds – biochemical, small-molecule microarray, 635/667 nm fluorescence, primary screen (AID 1139). The conditions noted are these: fluorescence 635/667, higher = more signal.
Assay [8] concerns wheat germ agglutinin (Triticum aestivum), Alexa647-labelled. Put plainly: Alexa647-WGA lectin binding to printed small molecules – biochemical, small-molecule microarray, 635/667 nm fluorescence, artefact control for SMM control-protein annotation, profiling panel (AID 1140).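 Further: score merges 667 nm feature emission with signal to noise over triplicate slides.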 Particulars: WGA-A647 binding, 635 nm fluorescence, higher = more signal.
For assay [9], the target named is Luciferin 4-monooxygenase (Photinus pyralis) (UniProt P08659). Nature of the assay: inhibition of purified Photinus pyralis luciferase – biochemical, luminescence, purified enzyme, 2006 set, primary screen (AID 1141).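 Further: cell-free assay with purified firefly luciferase at 100 ng per well in PBS; test concentration not given here.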 The conditions noted are these: purified firefly luciferase, SteadyGlo luminescence, 30 min; higher = more signal, called active from +8 up or from −8 down.
Chain of Luciferin 4-monooxygenase (Photinus pyralis) (P08659 whole entry, looked up): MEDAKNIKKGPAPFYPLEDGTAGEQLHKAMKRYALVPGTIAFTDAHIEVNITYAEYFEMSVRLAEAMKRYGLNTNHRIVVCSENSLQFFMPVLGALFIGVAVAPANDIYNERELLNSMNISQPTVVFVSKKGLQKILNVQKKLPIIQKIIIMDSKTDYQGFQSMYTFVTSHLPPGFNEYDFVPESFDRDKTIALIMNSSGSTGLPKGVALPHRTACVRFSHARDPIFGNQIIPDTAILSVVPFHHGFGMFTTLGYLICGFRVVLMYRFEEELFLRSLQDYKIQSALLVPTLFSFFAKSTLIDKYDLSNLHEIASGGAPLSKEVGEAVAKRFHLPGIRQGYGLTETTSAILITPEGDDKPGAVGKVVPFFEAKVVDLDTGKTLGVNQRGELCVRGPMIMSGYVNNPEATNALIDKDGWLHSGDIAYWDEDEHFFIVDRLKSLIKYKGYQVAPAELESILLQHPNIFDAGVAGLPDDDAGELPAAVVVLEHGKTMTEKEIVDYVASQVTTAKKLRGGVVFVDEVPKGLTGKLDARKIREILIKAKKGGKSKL

The test system of assay [10] is Wnt5a (protein binding on small-molecule microarray). Put plainly: small molecules binding Wnt5a protein – biophysical, small-molecule microarray, 635/667 nm fluorescence, primary screen (AID 1142).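 Further: fluorescence read at 667 nm with signal to noise per printed feature.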 Particulars: 635 nm fluorescence, higher = more signal.
A short description of assay [11]: ATP-based viability of Huh7 replicon cells – cell-based, CellTiter-Glo luminescence, basal, 48 h, cytotoxicity control for HCV replication inhibitor project, primary screen (AID 1143).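 Further: Huh7 hepatoma cells carrying a hepatitis C replication reporter with no stimulus; test concentration not given here.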 Particulars: higher = more signal, called active from +8 up or from −8 down.
The nature of assay [12]: Pseudomonas biofilm growth suppression – PAO1 strain, BacTiter-Glo luminescence, LB-PBS, primary screen (AID 1144). The conditions noted are these: P. aeruginosa PAO1 biofilm, 12 h, higher = more signal.
Assay [13] is described as follows: basal CRE-LacZ reporter activity in PC12 – cell-based, unstimulated, primary screen (AID 1145). Particulars: no forskolin, luminescence, 4.5 h, higher = more signal, called active from +8 up or from −8 down.
A short description of assay [14]: forskolin-driven CRE-LacZ activity in PC12 – cell-based, CRE-LacZ reporter, forskolin-stimulated, primary screen (AID 1146).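 Further: PC12 cells with 6xCRE LacZ reporter stimulated by forskolin 10 µM; beta-galactosidase reporter signal reflecting CREB driven transcription.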 The conditions noted are these: luminescence, 4.5 h, higher = more signal, called active from +8 up or from −8 down.
Assay [15] deals with Streptavidin (Streptomyces avidinii) (UniProt P22629). Nature of the assay: compounds binding control protein streptavidin – biophysical, small-molecule microarray, 635/667 nm fluorescence, artefact control for SMM compound annotation, primary screen (AID 1147).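 Further: signal reflects streptavidin binding to arrayed compounds as a control protein.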 The conditions noted are these: higher = more signal.
Chain of Streptavidin (Streptomyces avidinii) (P22629 whole entry, looked up): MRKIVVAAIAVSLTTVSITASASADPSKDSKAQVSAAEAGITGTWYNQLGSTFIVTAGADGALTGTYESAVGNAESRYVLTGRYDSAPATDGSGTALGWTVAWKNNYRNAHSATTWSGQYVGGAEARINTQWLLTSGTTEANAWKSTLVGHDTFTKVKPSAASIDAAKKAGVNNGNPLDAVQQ
A short description of assay [16]: probe aInhba binding on compound microarray – biochemical, small-molecule microarray, 635/667 nm fluorescence, primary screen (AID 1148).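 Further: score merges 667nm spot fluorescence with signal-to-noise for antibody binding to printed compounds.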 The conditions noted are these: higher = more signal.
For assay [17], the target named is Torsin-1A (Homo sapiens) (UniProt O14656). Nature of the assay: TOR1A wild-type binding on microarray – cell lysate, small-molecule microarray, lysate, 635/667 nm, primary screen (AID 1149). The conditions noted are these: COS7 hTOR1A-WT lysate, 635 nm fluorescence, higher = more signal.
Chain of Torsin-1A (Homo sapiens) (O14656 whole entry, looked up): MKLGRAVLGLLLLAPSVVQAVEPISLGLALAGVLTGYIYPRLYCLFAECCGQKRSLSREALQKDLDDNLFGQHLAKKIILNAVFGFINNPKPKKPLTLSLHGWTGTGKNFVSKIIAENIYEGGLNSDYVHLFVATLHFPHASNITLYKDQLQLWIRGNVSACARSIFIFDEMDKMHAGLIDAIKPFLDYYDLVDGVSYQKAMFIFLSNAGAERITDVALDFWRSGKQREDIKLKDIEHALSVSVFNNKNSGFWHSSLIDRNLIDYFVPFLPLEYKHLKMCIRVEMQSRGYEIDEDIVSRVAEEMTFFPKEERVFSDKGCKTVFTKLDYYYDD
Assay [18] shares this target. Put plainly: torsin A mutant lysate binding on microarrays – cell lysate, small-molecule microarray, COS7 lysate, 635/667 nm fluorescence, primary screen (AID 1150).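 Further: score pools 667 nm emission and signal to noise measuring lysate protein binding.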 The conditions noted are these: COS7 hTOR1A mutant lysate, 635 nm fluorescence, higher = more signal.
In assay [19] the test system is Sonic hedgehog protein (Shh). Nature of the assay: Sonic hedgehog microarray binding compounds – biochemical, small-molecule microarray, 635/667 nm fluorescence, primary screen (AID 1151).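 Further: Shh protein binding to compounds spotted on small-molecule microarray slides; score combines spot fluorescence intensity with signal-to-noise across triplicate slides.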 The conditions noted are these: 635 nm fluorescence, higher = more signal.

Chain of Fibroblast growth factor 2 (Homo sapiens) (P09038 whole entry, looked up): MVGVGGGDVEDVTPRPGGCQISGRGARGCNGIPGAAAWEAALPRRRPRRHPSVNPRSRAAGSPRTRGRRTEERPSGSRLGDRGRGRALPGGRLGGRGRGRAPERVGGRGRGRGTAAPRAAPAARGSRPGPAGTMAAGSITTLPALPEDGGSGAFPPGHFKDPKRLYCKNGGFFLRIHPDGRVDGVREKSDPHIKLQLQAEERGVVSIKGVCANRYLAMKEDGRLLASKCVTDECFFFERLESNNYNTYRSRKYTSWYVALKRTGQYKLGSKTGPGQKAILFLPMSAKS

Regarding `COCCCNC(=O)[C@@]1(Cc2ccccc2I)c2ccccc2C(=O)N(C2CCCCC2)[C@H]1c1ccc(CO)cc1`, the composite z-score in assay [1] worked out at 0.912; in assay [2], 1.02; in [3] it was 0.312; in assay [4] it was 0.544; in [5], 0.926; in assay [6], 1.29. In addition, the composite z-score in the assay with Lefty1 was 0.812; in assay [8], 0.772; in [10], 0.665; in assay [15], -0.0972; in assay [16], 0.115; in the assay with Torsin-1A (Homo sapiens) [17] it was -0.0751. The composite z-score is 0.646 in the assay with Torsin-1A (Homo sapiens) [18] and 1.04 in [19]. The z-score in assay [7] was 0.438; in assay [9], 0.948 (inactive); in assay [11] it was -4.51 (inactive); in assay [12] it was -1.54 (inactive); in assay [13] it was 0.468 (inactive); in assay [14], -0.175 (inactive).
`COCCOC(=O)N1C(=O)[C@@]2(c3cc(C#CCNC(N)=O)ccc31)[C@H](C(N)=O)[C@H]1C(=O)O[C@H](c3ccccc3)[C@H](c3ccccc3)N1[C@@H]2c1ccc(O)cc1`: the composite z-score in [1] was 1.78; in assay [2], -0.767; in assay [3] it was -0.284; in [4] it was -0.424; in assay [5], 0.994; in assay [6], 0.287. In addition, the composite z-score was 0.115 in the assay on Lefty1; -0.113 in [8]; 0.159 in assay [10]; -0.0811 in assay [15]; 0.296 in [16]; 0.572 in the assay with Torsin-1A (Homo sapiens) [17]. Moreover, the composite z-score is -0.0113 with Torsin-1A (Homo sapiens) [18] and 0.0133 in assay [19]. Also, the z-score was 0.222 in assay [7]; -2.19 (inactive) in [9]; 0.29 (inactive) in [11]; -0.204 (inactive) in assay [12]; 0.619 (inactive) in [13]; -0.713 (inactive) in assay [14].
As for `CCCCCCCCCCC(O)C1C=CC2C(=O)N(C)C(=O)C2N1Nc1ccccc1` (stereo not given), the composite z-score was -0.901 in assay [1]; -0.339 in [2]; 0.365 in assay [3]; -0.624 in assay [4]; -1.68 in [5]; -1.84 in assay [6]. In addition, the composite z-score in the assay with Lefty1 is -1.75; in [8], -0.848; in assay [10], -0.56; in assay [15], -0.925; in assay [16] it was -0.474; with Torsin-1A (Homo sapiens) [17] it was -0.0378. Further, the composite z-score with Torsin-1A (Homo sapiens) [18] is 0.213; in assay [19], -1.5. Further, the z-score in assay [7] is 0.172; in assay [9] it was -0.319 (inactive); in [11], -0.776 (inactive); in assay [12] it was 0.178 (inactive); in [13], 0.819 (inactive); in assay [14], 0.848 (inactive).
For the compound `CC1C2C(CCCO)=CC(C3C(=O)N(C)C(=O)C23)N1Cc1cccc(OC(F)(F)F)c1` (stereo not given), the composite z-score was 0.503 in assay [1]; 1.2 in assay [2]; 0.849 in assay [3]; 0.971 in assay [4]; 0.301 in [5]; 0.303 in assay [6]. The composite z-score with Lefty1 is 0.286; in [8], 0.877; in assay [10], 0.164; in assay [15], 2.22; in assay [16], 0.143; with Torsin-1A (Homo sapiens) [17], 0.76. Further, the composite z-score in the assay with Torsin-1A (Homo sapiens) [18] worked out at 1.47; in assay [19], 0.113. Moreover, the z-score in [7] was -0.703; in assay [9], -1.02 (inactive); in assay [11], -0.293 (inactive); in [12], 0.403 (inactive); in assay [13], -0.0142 (inactive); in [14], -0.733 (inactive).
`CCOC(=O)C[C@H]1[C@H](OC(=O)Cc2ccc3c(c2)OCO3)[C@@H](NC(=O)CC(C)C)c2cc(OCCCO)ccc2N1C(=O)c1ccc2ccccc2n1`: the composite z-score in [1] was determined as 0.212; in assay [2], 0.832; in assay [3], 0.325; in assay [4], 0.973; in assay [5] it was 1.32; in assay [6], 1.28. For the same compound, the composite z-score in the assay with Lefty1 is 0.424; in assay [8] it was 0.249; in assay [10], 0.25; in [15], 0.23; in [16] it was -0.0331; with Torsin-1A (Homo sapiens) [17], 0.384. Also, the composite z-score in the assay with Torsin-1A (Homo sapiens) [18] is -0.147; in [19], 0.458. Further, the z-score is -0.944 in assay [7]; 0.739 (inactive) in [9]; -3.23 (inactive) in assay [11]; 0.0536 (inactive) in assay [12]; 7.92 (inactive) in [13]; 0.812 (inactive) in assay [14].
